Assay outcomes from PubChem.
eIF4H FP inh: human eIF4H binding inhibitors, primary screen, translation initiation inhibitor project, biochemical, uHTS, fluorescence polarization. Eukaryotic translation initiation factor 4H (Homo sapiens), Q15056. eIF4H fluorescence polarization binding assay. inhibition, % at 35 µM. 290,000 tested, 0.94% active;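 also: calls also rest on retests at 20 µM and on dose response follow-up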
eIF4E-4G inh: eIF4E–eIF4G protein interaction inhibitors, primary screen, biochemical, uHTS, TR-FRET, eIF4GI fragment; TR-FRET eIF4E-eIF4GI(517-606) binding, 2 h; inhibition, % at 21.7 µM; 220,000 tested, 0.37% active; AID 782, 2007;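 active = inhibition above about 30%, limit read from the data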;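 also: 0% = full FRET control wells and 100% = background wells lacking eIF4GI fragment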
PABP polyA inh: PABP poly(A) RNA binding inhibitors, primary screen, biochemical, fluorescence polarization, uHTS. Polyadenylate-binding protein 1 (Homo sapiens), P11940. inhibition, % at 35 µM. 290,000 tested, 1% active;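 also: calls also rest on retests at 20 µM and on dose response follow-up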
Target sequence (P11940 whole entry, looked up): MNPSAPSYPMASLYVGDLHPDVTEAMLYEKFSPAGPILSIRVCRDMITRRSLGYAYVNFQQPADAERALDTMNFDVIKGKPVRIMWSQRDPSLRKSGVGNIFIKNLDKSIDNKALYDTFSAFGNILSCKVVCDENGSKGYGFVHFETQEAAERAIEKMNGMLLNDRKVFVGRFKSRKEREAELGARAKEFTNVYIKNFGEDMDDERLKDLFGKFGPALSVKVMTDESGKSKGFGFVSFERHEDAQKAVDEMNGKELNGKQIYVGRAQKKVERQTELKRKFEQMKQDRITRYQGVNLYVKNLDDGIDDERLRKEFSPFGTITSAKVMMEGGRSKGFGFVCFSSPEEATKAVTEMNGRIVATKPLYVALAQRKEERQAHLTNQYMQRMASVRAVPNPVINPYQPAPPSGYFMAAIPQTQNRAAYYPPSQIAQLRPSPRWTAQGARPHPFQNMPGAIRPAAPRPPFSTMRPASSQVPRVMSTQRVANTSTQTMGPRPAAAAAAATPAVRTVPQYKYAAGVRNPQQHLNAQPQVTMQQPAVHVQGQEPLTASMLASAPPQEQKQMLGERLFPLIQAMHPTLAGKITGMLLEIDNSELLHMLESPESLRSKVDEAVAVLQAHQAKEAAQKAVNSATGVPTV
M18AAP inhibitor: PfM18AAP inhibitors, malaria aminopeptidase, primary screen, biochemical, QFRET, recombinant enzyme | M18 aspartyl aminopeptidase (Plasmodium falciparum 3D7) | H-Glu-NHMec fluorogenic cleavage | inhibition, % at 7.35 µM | 290,000 tested, 1.2% active;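 active = inhibition above the campaign mean inhibition over all tested compounds plus 3 SD, cut at about 28% in these data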;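 also: 0% = plate median of test compound wells and 100% = 2 mM ZnCl2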
PABP1 MLLE inh: inhibitors of PABP1 MLLE–PAM2 peptide binding, primary screen, biochemical, fluorescence polarization, FITC-PAM2, GST-MLLE; inhibition, % at 20 µM; 360,000 tested, 0.36% active; Polyadenylate-binding protein 1 (Homo sapiens), P11940; in the data active = inhibition above about 35%, passing the limit was not always enough;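 also: plate controls were DMSO wells with GST-MLLE for no effect and wells lacking GST-MLLE protein for full effect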
PERK inh: block of dimerizer-induced PERK translation repression, primary screen, PERK inhibitor project, CHO PERK-DD cells, SEAP luminescence, HTS. 220,000 tested, 0.17% active. CHO PERK-DD fusion, SEAP luminescence translation reporter. Eukaryotic translation initiation factor 2-alpha kinase 3 (Homo sapiens), Q9NZJ5. inhibition, % at 5.6 µM. AID 1416, 2008;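 active = inhibition above the mean inhibition of all tested compounds plus 3 SD, set separately per screening campaign, cut at about 2.9% in these data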;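 also: PERK kinase domain activated by AP20187 dimerizer at 100 nM; 0% = DMSO with dimerizer and 100% = rapamycin at 8.4 µM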
The depositor's hits bear a star; ? = inconclusive; nt = no result shown; [ ] = dose if it differs, or a comment. Only some compounds are listed: those with a hit (about 2.4% of all), similar ones and a draw of the others. Unless noted, no rule for the calls is given here.

SMILES | eIF4H FP inh | eIF4E-4G inh | PABP polyA inh | M18AAP inhibitor | PABP1 MLLE inh | PERK inh
O=C(Cc1nnc(NC(=O)c2ccccc2)s1)N/N=C/c1ccco1 | 82.5 | 4.2 | 6.2* | 21.5 | -12.9 | 0.5
COc1ccc(CCNC(=O)CSc2ccc(-c3ccncc3)nn2)cc1 | 1.1* | 1.6 | 54.9 | -0.4 | 3.2 | 1.4
CO/N=C(\C(=O)N[C@@H]1C(=O)N2C(C(=O)O)=C(COC(N)=O)CS[C@H]12)c1ccco1 | 5.6* | 3.8 | 118.4* | -10.4 | 19.0 | 0.0
CCOC(=O)C1=C(C)N=c2s/c(=C\c3ccc(OC(C)=O)cc3)c(=O)n2C1/C=C/c1ccccc1 (centres undefined) | -2.9 | 5.8 | 2.3 | 1.4 | 29.9 | 0.5
CCOC(=O)C1C(=O)NC(SC)=C(C#N)C1c1ccccc1F (centres undefined) | -2.5 | -5.0 | 10.4 | 5.3 | 8.9 | 1.4
O=C(NNC(=O)c1cc(S(=O)(=O)N2CCOCC2)ccc1Cl)c1ccc(F)cc1 | nt | nt | nt | nt | 6.8 | nt
O=S(=O)(O)c1ccc(O)c2cc(Nc3ccccc3)ccc12 | nt | nt | nt | nt | 44.6* | nt
O=C(CCc1ccncc1)NC1CCCc2c1cnn2-c1cc(F)cc(F)c1 (centres undefined) | -1.6 | nt | 7.1 | -17.1 | -5.1 | nt
Cc1nn(-c2ccccc2)c2c1C(c1ccc(O)c(O)c1)N1C(=N2)C(Nc2ccccc2)=Nc2ccccc21 (centres undefined) | 25.9 | 1.1 | 26.1 | 34.2* | 11.0 | -0.5
O=S(=O)(O)c1cccc2c(N=Nc3ccc(O)c4ncccc34)cccc12 | 82.2* | nt | 98.0* | 15.7 | 8.7 | nt
O=C(COc1ccccc1)c1cn(CC(=O)N2CCOCC2)c2ccccc12 | 95.4* | 4.3 | 107.4* | 1.1 | -7.0 | 0.0
C=CCSc1nnc2c(n1)OC(c1cccnc1)Nc1ccccc1-2 (centres undefined) | -3.4 | 2.5 | 45.9 | 7.3 | 7.5 | 1.1
CCOC(=O)C(CC)(CC)C(=O)/C=C/c1ccc(Br)cc1 | -1.1 | -9.4 | -7.3 | 13.4 | 8.3 | 3.2*
COc1ccc(-n2c(C)cc(/C=N/Nc3nnc(C)n3N)c2C)cc1 | -1.6 | 2.1 | -6.5 | 48.0* | -4.7 | -0.6
COc1ccc(Nc2ccc(N3C(=O)CCCC3=O)cc2[N+](=O)[O-])c(OC)c1 | -7.2 | 3.9 | 0.8 | -8.0 | 8.3 | -0.9
CC(=O)Nc1ccc(S(=O)(=O)N2CCN(C)CC2)cc1 | -3.0 | 3.4 | -0.1 | 6.0 | 1.9 | 3.1*
CN(C)c1cccc(NC2=CC(=[N+]3CCOCC3)CC(C)(C)C2)c1 | 10.4 | -5.8 | 57.9* | 5.6 | -93.7 | -1.2
COc1ccc(/C=N/OCC(=O)Nc2ccc3c(c2)OCO3)c(OC)c1 | -9.3 | -6.1 | -13.5 | -11.5 | 2.0 | 0.5
CC1CCc2c(sc(N)c2C(N)=O)C1 (centres undefined) | 26.4 | 10.4 | 36.2 | 28.9* | -1.9 | 0.6
CCOC(=O)c1ccn(CSc2c(F)c(F)cc(F)c2F)n1 | nt | nt | nt | nt | 2.9 | nt
CCOC(=O)C1C(=O)NC(c2ccccc2)=NC1c1ccc(Cl)cc1 (centres undefined) | -15.7 | 3.5 | 4.0 | -5.0 | -0.5 | -0.6
COc1ccc(NC(=O)C2CC(=O)N/C(=N/N=C/c3ccco3)S2)cc1 (centres undefined) | -2.9 | 17.8 | 5.3 | 2.3 | 7.4 | 0.3
COc1ccc2c(-c3ccccc3)cc(SCC(N)=O)nc2c1 | 80.3* | -12.9 | 52.8* | -2.3 | -77.4 | 1.2
Nc1c(N)c2ccccc2oc1=O | 13.4 | 15.5 | 31.6 | 1.5 | -4.3 | 0.7
O=C1CN(C(=O)CSc2nnc(C3CC3)n2-c2ccccc2)c2ccccc2N1 | 2.3 | -2.1 | -8.8 | -5.7 | -12.5 | 0.9
SMILES | eIF4H FP inh | eIF4E-4G inh | PABP polyA inh | M18AAP inhibitor | PABP1 MLLE inh | PERK inh
CN(CCO)c1nc(N)c2c(N)nc3c(c2c1C#N)CC(=O)N3C1CCCC1 | ? | 3.3 | 77.0* | -11.5 | nt | -0.5
Cn1cc(CNC(=O)c2cc(COc3ccc4c(c3)CCCC4)on2)cn1 | -15.9 | nt | -7.3 | 29.5* | -4.9 | nt
O=C(O)Cn1nc(-c2ccccc2)oc1=O | 1.4 | -1.6 | 12.0 | 1.7 | 7.3 | 3.0*
Cc1ccc(CNC(=O)c2cc3c(=O)n4ccccc4nc3n(Cc3ccco3)c2=N)cc1 | 56.4* | nt | 40.9* | nt | -7.5 | nt
Cc1cn([C@H]2C[C@H](O)[C@@H](CCC(=O)NCc3ccco3)O2)c(=O)[nH]c1=O | nt | nt | nt | nt | 5.8 | nt
CC1(C2CC2)NC(=O)NC1=O (centres undefined) | -5.9 | 90.0*[fluorescence artefact?] | 1.1 | 1.3 | -5.7 | 0.1
CC1CC(C)(C)CC2(C1)NC(=O)N(CC(=O)N(Cc1ccccc1)c1ccccc1)C2=O (centres undefined) | nt | nt | nt | nt | -12.2 | nt
Cc1ccc(C(=O)Oc2ccc(Br)cc2C(=S)N2CCOCC2)cc1 | -2.3 | nt | 0.9 | 15.8 | -2.9 | nt
C=CCn1c(SCC(=O)N2CCc3ccccc3C2)nnc1-c1ccncc1 | -1.3 | 12.7 | -4.7 | -5.0 | -8.3 | 0.1
CCOc1cc(C(=O)N2CCN(c3ccc(C(C)=O)cc3)CC2)cc(OCC)c1OCC | -1.2 | -0.5 | -3.2 | 1.8 | -9.8 | -0.8
O=c1cc2oc3cc(O)c(O)cc3c(-c3ccccc3O)c-2cc1O | ? | 27.9 | ? | 43.8* | 196.4 | 3.1*
CN1CC=C2C(C#N)=C(N)C(C#N)(C#N)C(c3cccc(Cl)c3Cl)C2C1 (centres undefined) | 121.5* | 5.6 | 115.5 | -4.7 | 55.3 | 0.4
O=C(/C=N/O)Nc1ccc(F)cc1 | -11.6 | 53.1* | -4.1 | -1.1 | 2.0 | 0.5
CC(=O)c1cccc(S(=O)(=O)NC2CC2)c1 | 0.2 | 7.0 | 3.0 | 1.4 | 34.9 | 1.0
O=C(Nc1nccs1)c1cccc2ccccc12 | -6.9 | nt | 3.2 | 1.1 | 3.2 | nt
COc1ccc(OC)c(NC(=O)CSc2nc(=O)n(CCN3CCOCC3)c3c2CCCC3)c1 | nt | nt | nt | nt | -7.3 | nt
COc1ccccc1N1CCN(C(=O)c2cc(C(C)(C)C)oc2C)CC1 | 3.5 | -1.8 | -4.6 | 28.5* | -6.9 | -0.5
CCCc1nnc(NC(=O)CCC(=O)N2CCN(S(=O)(=O)c3ccc(F)cc3)CC2)s1 | -6.0 | 4.5 | -1.4 | -19.0 | -4.7 | 1.2
